Laboratory results: PubChem BioAssay AID504652 (National Center for Advancing Translational Sciences (NCATS), 2011)
Values joined by “and” are separate entries in the source; they are usually repeats but may differ in a detail not shown here. Equal values may be shown once. Out of some 360,000 compounds screened, about 11,000 (3.1%) were called active. The sample as a whole holds a higher share of actives than the screen did. A number with no mark means an inactive call. Cut-off read from the data, not from the text of the source: active = activity change below about -30%; inactive = the rest.

Biological target: D(1A) dopamine receptor (Homo sapiens) (UniProt P21728)
Sequence (P21728 whole entry, looked up): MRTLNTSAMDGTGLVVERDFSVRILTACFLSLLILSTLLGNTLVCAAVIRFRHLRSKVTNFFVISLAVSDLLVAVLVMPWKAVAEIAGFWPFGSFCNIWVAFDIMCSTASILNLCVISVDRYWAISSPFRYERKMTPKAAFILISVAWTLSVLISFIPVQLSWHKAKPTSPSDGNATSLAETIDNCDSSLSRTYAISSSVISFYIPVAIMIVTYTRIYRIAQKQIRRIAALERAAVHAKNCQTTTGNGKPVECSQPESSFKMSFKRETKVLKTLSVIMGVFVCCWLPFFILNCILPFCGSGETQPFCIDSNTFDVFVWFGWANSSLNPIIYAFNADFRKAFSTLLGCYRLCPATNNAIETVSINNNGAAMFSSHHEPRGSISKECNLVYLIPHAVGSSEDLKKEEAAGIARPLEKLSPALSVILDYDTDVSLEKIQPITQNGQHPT
Experiment: Antagonist of Human D 1 Dopamine Receptor: qHTS
Details: HEK293 TREx D1 cells, calcium flux, dopamine EC80; at 10 µM; stronger effect = lower value
Text: Dopamine receptors (DARs) are involved in the etiology and/or therapy of a number of neuropsychiatric and endocrine disorders. For instance, all receptor-based antiparkinsonian drugs work via stimulating the […] DAR subtype whereas all FDA-approved antipsychotic agents are antagonists of this receptor. […] There are three different types of allosteric modulators that we are seeking, two of which will stimulate or augment receptor signaling, allosteric agonists and potentiators, while the third, allosteric antagonists, will attenuate receptor signaling. The present primary screening assay measures compound antagonism after an EC80 addition of dopamine by tracking calcium flux in a […], inducible Hek293 Trex D1 cell line. NIH Chemical Genomics Center [NCGC] NIH Molecular Libraries Probe Centers Network [MLPCN] MLPCN Grant: NS064831-01 Assay Submitter (PI): David Sibley
Freshly passaged cells are plated in 1536 well black, clear bottom plates at a density of 4000 cells/well in 3 ul of complete media containing 1x tetracycline inducer. After an overnight incubation at 30 C in 5% CO2, cells are loaded with 2 ul of the no wash Calcium Assay Kit (ABD Bioquest) and incubated at room temperature for 30 to 90 minutes. Agonist read: A 10 cycle (1 second/cycle) baseline measurement is taken and then the FDSS online 1536 pintool delivers 23 nl of compound library (as well as dopamine controls) to the plate. The plate is measured for kinetically at 1 cycle/sec for 180 seconds. Following the 180 second read, 1 ul of an EC80 (negative modulation assay) is delivered by an onboard pipette head. Measurements are taken kinetically for an additional 180 seconds.
% is set by controls: 0 for no effect and ±100 for the full control effect.

SMILES | activity change, negative = inhibition
O=C(NC1CCCCC1)c1ccc(Cn2c(SCc3ccccc3)nc3cccnc32)cc1 | -1.21%
Cc1cn(C)c(CC(=O)NCc2ccc(Cl)cc2)c1C(=O)O | -2.23%
CC(=O)Nc1cccc(NC(=O)CSc2cn(CC(=O)N3CCCC3)c3ccccc23)c1 | 12.2%
N#Cc1nc(COc2ccc(Cl)cc2)oc1N1CCCC1 | -31.6% (active)
N#Cc1nc(Nc2cc(F)cc(Cl)c2)nc(NC2CCCC2)n1 | -27%
COc1ccccc1N1CCN(S(=O)(=O)CCNC(=O)COc2ccc(F)cc2)CC1 | -4.69%
CCc1ccccc1NC(=O)Cn1c(=O)n(CC2CCC(C(=O)NCCc3ccccc3)CC2)c(=O)c2ccccc21 (configuration not stated) | 9.85%
O=C(NCc1ccco1)c1nn2cccnc2c1Cl | 15.7%
CCc1nn(CCCC(=O)NC(C)c2ccccc2)c(=O)c2cc3occc3n12 (configuration not stated) | 5.05% and -4.27%
CCOc1ccc(NC(=O)CCC(=O)N2CC(C)Oc3ccc(C)cc32)cc1 (configuration not stated) | -0.916%
Cc1ccc(C(=O)N/C(=C\c2cn(C)c3ccccc23)C(=O)N2CCN(C)CC2)cc1 | 10.2%
COc1cccc(C(=O)NC2CCN(C#N)CC2)c1 | 4.13%
CCOc1ccc2oc(=O)cc(CN3CCN(C(=O)c4ccc(F)cc4)CC3)c2c1 | -25%
CC(=O)c1sc(N/N=C/c2ccc(C(C)C)cc2)nc1C | -11%
CN(C)S(=O)(=O)N1CCC(Oc2cccc(C(=O)NCCCC3CCCC3)c2)CC1 | -36.8% (active)
CCOc1cc(C2C(C(=O)OC)=C(C)NC3=C2C(=O)c2ccccc23)ccc1O (configuration not stated) | -1.02%
COc1ccccc1CCNS(=O)(=O)c1cc2c3c(c1)C(C)C(=O)N3CCC2 (configuration not stated) | -6.83%
Cc1cccc(N2CCN(C(=O)c3cnc(N4CCCC4)nc3C)CC2)c1C | 10%
Cc1nn(C(=O)c2c(F)cccc2F)c(C)c1S(=O)(=O)N1CCOCC1 | 10.5%
CC(C)N(Cc1nnc(-c2ccc(Cl)cc2)o1)C(=O)C1=COCCO1 | 2.43%
CCOC(=O)c1c(N)n(-c2cccc(C)c2C)c2nc3ccccc3nc12 | -1.89%
CCc1cc2c(cc(C(=O)OC)n2Cc2nc(-c3ccc(C)cc3)oc2C)s1 | 10.2%
CCOc1ccc(S(=O)(=O)N2CCC(C(=O)OCc3ccc(OC)cc3)CC2)cc1 | -16.6%
CN(C)c1ccc(NC(=O)CSc2nc(-c3ccco3)cc(C(F)(F)F)n2)cc1 | -4.62%
Cc1cccc(NC(=O)c2ccc3nc(C(C)C)oc3c2)c1C | 9.09%
O=S(=O)(NC1CCCCC1)c1ccc(F)c2ccccc12 | -32.8% (active)

SMILES | activity change, negative = inhibition
Cc1cccc(OCCSc2nc3ccc(NC(=O)COc4ccccc4C)cc3s2)c1 | 5.79%
COCCNC(=O)c1ccc(N2CCC3(CC2)OCCO3)c([N+](=O)[O-])c1 | -74.3% (active)
COc1ccc(O)c(C(=O)c2cnc3c(c2)c(-c2ccc(F)cc2)c(C#N)c(=O)n3C)c1 | 0.727%
Cc1cccc2c(=O)cc(CSc3ccccc3NC(=O)C(C)C)[nH]c12 | -2.11%
COc1cc(C(CCN2CCN(c3ccccc3)CC2)c2c(OC)cc(OC)c3ccc(=O)oc23)cc(OC)c1OC (configuration not stated) | -74% (active)
Cc1ccc(C(=O)NC(=S)Nc2ccc(N3CCOCC3)cc2)cc1 | -12.4%
CCn1cc2nc(SCc3cccc(F)c3)n(CCc3ccccc3)c(=O)c2n1 | 11.7%
CC1=C(C(=O)OCC2CCCCC2)C(c2c(F)cccc2Cl)CC(=O)N1 (configuration not stated) | -8.23%
COc1ccc(C(=O)CCc2ccccc2O)c(OC)c1 | -22.2%
Cc1cc(C)cc(OCC(=O)Nc2ccc(S(=O)(=O)Nc3ccccn3)cc2)c1 | -0.845%
CCOC(=O)N1CCN(CC(=O)Nc2ccc(F)cc2)CC1 | 4.05%
O=C(CSc1ncc(CO)n1Cc1ccc(F)cc1)NCc1ccco1 | -2.59%
COCCCNC(=S)N1CCCC(c2nc3cc(C)c(C)cc3[nH]2)C1 (configuration not stated) | -12%
Cc1ccc(-n2ncc3c(NCCCn4ccnc4)ncnc32)cc1Cl | -30.7% (active)
Cc1ccc2nc(/C(C#N)=C/c3ccccc3F)[nH]c2c1 | 2.38%
CC(C)(C)NC(=O)NC(=O)COC(=O)Cc1ccc(Cl)cc1Cl | -36.3% (active)
COc1ccccc1N1CCN(c2ccc(=O)n(CC(=O)NCc3ccc(OC(C)C)cc3)n2)CC1 | 23.5%
Cc1ccc(-n2c(C)cc(/C=C(\C#N)C(=O)NCC3CCCO3)c2C)cc1 (configuration not stated) | -101% (active)
Cc1cc(-c2ccccc2)n2nc(-c3ccccc3)cc2n1 | 5.34%
Cc1ccc(OCCSc2nc3ccc(NC(=O)COc4ccc(C)cc4)cc3s2)cc1 | -5.49%
NC(=O)CC[C@@H]1NC(=O)[C@H](CO)NC(=O)c2cc([N+](=O)[O-])cc(I)c2NCC[C@@H](C(N)=O)NC1=O | -14%
Cc1nc(NC2=NC(C(=O)Nc3ccc(Cl)cc3)CC(=O)N2)nc2ccccc12 (configuration not stated) | -50.2% (active)
Cc1ccc(S(=O)(=O)N2[C@@H](c3cccc(Cl)c3)C(C(=O)O)=CC[C@H]2c2ccc(Cl)c(Cl)c2)cc1 | -17.8%
COc1ccc(-c2nn3c(-c4ccc(OC)cc4)nnc3c3ccccc23)cc1 | -13.1%
COc1cc(/C=N/O)ccc1OCc1ccc([N+](=O)[O-])cc1 | -35.1% (active)
COC(=O)C1=CN(C)C=C(C(=O)OC)C1c1ccc(Cl)cc1Cl | -50.3% (active)
